Experimental data: PubChem BioAssay (NCI)
Several values for one entry are separate records, joined by “and”; a condition that tells them apart may be missing. Equal values may be shown once. Compounds without any hit were thinned out: in the full panel of roughly 79,000, 15% have a hit. The source holds several records for some structures; these can differ, active in one and inactive in another. Activity calls are given as the source filed them. No stated cut-off is given here; in the data, active means growth inhibition above about 70%; inactive means the rest.

Tests used:
[1] = NCI Yeast Anticancer Drug Screen. Data for the rad50 strain (AID 155);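 further: 0% = growth of vehicle-only cultures of the same strain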; conditions: S. cerevisiae rad50 strain growth inhibition, stronger effect = higher value
In short: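 DNA repair mutant yeast, compound exposure, growth read-out; inhibition is taken relative to vehicle.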

[2] = NCI Yeast Anticancer Drug Screen. Data for the mec2-1 strain (AID 157); conditions: S. cerevisiae mec2-1 strain, stronger effect = higher value
In short: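 Each compound was tested on mec2-1 yeast, a strain altered in DNA damage repair or cell cycle control. Growth inhibition is reported relative to vehicle.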

[3] = NCI Yeast Anticancer Drug Screen. Data for the sgs1 mgt1 strain (AID 161);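 further: 0% = growth of cultures given vehicle only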; conditions: S. cerevisiae sgs1 mgt1 strain, stronger effect = higher value
In short: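 Test agents were incubated with a DNA-repair-mutant yeast strain. Growth was then read and compared against vehicle-treated controls.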

[4] = NCI Yeast Anticancer Drug Screen. Data for the cln2 rad14 strain (AID 165);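 further: 0% = growth equal to vehicle treated cultures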; conditions: S. cerevisiae cln2 rad14 strain, stronger effect = higher value
In short: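 Test compounds were added to cln2 rad14 yeast cultures; inhibition of growth was then determined by comparison with vehicle treatment.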

[5] = NCI Yeast Anticancer Drug Screen. Data for the bub3 strain (AID 167); conditions: S. cerevisiae bub3 mutant strain, stronger effect = higher value
In short: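 In this screen, a yeast mutant lacking normal mitotic checkpoint function is challenged with compound. Relative growth versus vehicle gives the inhibition value.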

[6] = NCI Yeast Anticancer Drug Screen. Data for the mlh1 rad18 strain (AID 175); conditions: S. cerevisiae mlh1 rad18 strain growth inhibition, stronger effect = higher value
In short: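 Inhibition values reflect reduced growth of mutant yeast versus vehicle-treated controls following compound exposure; the mutations affect DNA damage repair.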

[7] = NCI Yeast Anticancer Drug Screen. Data for the wt2 strain (AID 169);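 further: 0% = growth of vehicle-treated yeast cultures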; conditions: S. cerevisiae wt2 strain growth inhibition, stronger effect = higher value
In short: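 The panel's yeast strains carry defined changes in DNA repair or cell cycle genes. Each strain is grown with compound, and growth loss is scored relative to vehicle.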

[8] = at 5.0 µM (retest, dose inferred, filed as 0.5)
[9] = at 50.0 µM (retest, dose inferred, filed as 5.0)

Measured: growth inhibition

COc1cc2c(c(OC)c1OC)-c1ccc(SC)c(=O)cc1C(NC(=O)c1ccccc1)CC2 (stereo unspecified)
inactive: [1]; [8] -9% | [1]; [9] 65% | [2]; [8] -20% | [2]; [9] 61% | [3]; [8] 5% | [4]; [8] 11% | [4]; [9] 48% | [4]; at 50.0 µM 52.9% | [5]; [8] -29% | [5]; [9] 63% | [6]; [8] -6%
active: [1]; at 50.0 µM 79.8% | [2]; at 50.0 µM 86.9% | [3]; [9] 81% | [3]; at 50.0 µM 83.5% | [5]; at 50.0 µM 78.5% | [6]; [9] 70%

COc1nc(N)c(NC2OCC(O)C(O)C2O)c(=O)n1C (stereo unspecified)
inactive: [1]; at 50.0 µM -32.8% [middle of 5 runs]

C/C(=N\NC(=S)N1CCN(c2ccccn2)CC1)c1nccs1
active: [1]; [9] 98% | [1]; at 50.0 µM 86.5% | [2]; [9] 99% | [2]; at 50.0 µM 91.6% | [3]; [9] 99% | [3]; at 50.0 µM 90.8% | [4]; [9] 98% | [4]; at 50.0 µM 89.5% | [5]; [8] 73% | [5]; [9] 99% | [5]; at 50.0 µM 87.3% | [6]; [9] 99%
inactive: [1]; [8] 23% | [2]; [8] 43% | [3]; [8] 43% | [4]; [8] 52% | [6]; [8] 38%

O=Cc1cc([N+](=O)[O-])ccc1O.[Eu]
active: [1]; at 50.0 µM 81.3% | [2]; at 50.0 µM 86.1% | [3]; [9] 95% | [3]; at 50.0 µM 91.2% | [4]; [9] 97% | [4]; at 50.0 µM 83.2% | [5]; [9] 96% | [5]; at 50.0 µM 85.8% | [7]; at 100.0 µM 98% | [6]; at 50.0 µM 86.2%
inactive: [1]; [8] 28% | [1]; [9] 51% | [2]; [8] 46% | [2]; [9] 69% | [3]; [8] -4% | [4]; [8] 18% | [5]; [8] 49% | [7]; at 1.2 µM 6% | [7]; at 3.7 µM 7% | [7]; at 11.0 µM 20% | [7]; at 33.0 µM 36% | [6]; [8] 29% | [6]; [9] 64%

CCOC(=O)c1c[nH]c2cc(C(F)(F)F)ccc2c1=O
inactive: [1]; [8] 52% | [1]; at 50.0 µM 52% | [2]; at 50.0 µM -0.25% | [3]; [8] -23% | [3]; [9] -11% | [3]; at 50.0 µM 26.3% | [4]; [8] 9% | [4]; [9] 24% | [4]; at 50.0 µM 9.15% | [5]; [8] 22% | [5]; [9] 2% | [5]; at 50.0 µM 69.9% | [7]; at 1.2 µM -3% | [7]; at 3.7 µM -8% | [7]; at 11.0 µM -9% | [7]; at 33.0 µM -10% | [7]; at 100.0 µM -10% | [6]; [8] 56% | [6]; at 50.0 µM 1.5%
active: [1]; [9] 93% | [2]; [8] 74% | [2]; [9] 96% | [6]; [9] 99%

Cc1ccc(NCCN(C)C)c2c(=O)c3cc(O)ccc3sc12
active: [1]; [9] 99% | [1]; at 50.0 µM 88.7% | [2]; [9] 99% | [2]; at 50.0 µM 91.3% | [3]; [9] 99% | [3]; at 50.0 µM 91.2% | [4]; [9] 98% | [4]; at 50.0 µM 90% | [5]; [9] 98% | [5]; at 50.0 µM 88.4% | [6]; [9] 99%
inactive: [1]; [8] 27% | [2]; [8] 5% | [3]; [8] 10% | [4]; [8] 15% | [5]; [8] 4% | [6]; [8] 18%

CCC(C)c1ccc(O)c(C(C)CC)c1 (stereo unspecified)
inactive: [1]; [8] 40% | [1]; at 50.0 µM 58.9% | [2]; [8] 57% | [2]; at 50.0 µM 30.3% | [3]; [8] -26% | [3]; at 50.0 µM 45.8% | [4]; [8] 15% | [4]; [9] 60% | [4]; at 50.0 µM 27.8% | [5]; [8] 38% | [5]; [9] 63% | [5]; at 50.0 µM 68.7% | [7]; at 1.2 µM -3% | [7]; at 3.7 µM -13% | [7]; at 11.0 µM -11% | [7]; at 33.0 µM -1% | [6]; [8] 44% | [6]; at 50.0 µM 58.9%
active: [1]; [9] 98% | [2]; [9] 98% | [3]; [9] 72% | [7]; at 100.0 µM 98% | [6]; [9] 99%

COc1cccc(-c2nnc(-c3ccccc3)o2)c1
52% (inactive) and 99% (active): [3]; [9]
73% (active) and 21% (inactive): [4]; [8]
32.5% (inactive) and 80.2% (active): [4]; at 50.0 µM
18% (inactive) and 98% (active): [4]; [9]
29.4% (inactive) and 89.1% (active): [1]; at 50.0 µM
active: [5]; [9] 85% and 98% | [7]; at 100.0 µM 97%
33.5% (inactive) and 89.4% (active): [3]; at 50.0 µM
16.9% (inactive) and 84.1% (active): [6]; at 50.0 µM
inactive: [1]; [8] 32% and 33% | [1]; [9] 36% and 55% | [2]; [8] 36% and 45% | [2]; [9] 40% and 55% | [3]; [8] -1% and 11% | [5]; [8] 30% and 13% | [7]; at 1.2 µM 20% | [7]; at 3.7 µM 7% | [7]; at 11.0 µM 4% | [7]; at 33.0 µM 46% | [6]; [8] 30% and 34% | [6]; [9] 44% and 54%
71% (active) and 15.5% (inactive): [5]; at 50.0 µM
16.4% (inactive) and 85.8% (active): [2]; at 50.0 µM

Clc1nc(Cl)c(Cl)c(Cl)n1
inactive: [1]; [8] 29% | [1]; at 50.0 µM 64% | [2]; [8] 23% | [3]; [8] 5% | [3]; at 50.0 µM 8.65% | [4]; [8] 11% | [4]; at 50.0 µM 13.1% | [5]; [8] 23% | [5]; at 50.0 µM 33% | [6]; [8] 39%
active: [1]; [9] 98% | [2]; [9] 100% | [2]; at 50.0 µM 72.5% | [3]; [9] 98% | [4]; [9] 92% | [5]; [9] 99% | [6]; [9] 98%
